Reference: PubChem BioAssay (NCI)
About 79,000 compounds went through this panel and 15% of them were active in at least one assay; those are over-represented in the sample as a whole. Rule as the data show it: active = growth inhibition above about 70%; inactive = the rest.

Assays:
[1] = NCI Yeast Anticancer Drug Screen. Data for the rad50 strain (AID 155);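 also: 0% = growth of vehicle-only cultures of the same strain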; conditions: S. cerevisiae rad50 strain growth inhibition; at 50.0 µM; stronger effect = higher value
Outline: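 Cells are treated with compound, grown, and their growth is then scored against vehicle-only cultures of the same repair-deficient yeast strain.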

[2] = NCI Yeast Anticancer Drug Screen. Data for the mec2-1 strain (AID 157); conditions: S. cerevisiae mec2-1 strain, at 50.0 µM, stronger effect = higher value
Outline: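 mec2-1 yeast strain, carrying an alteration in DNA damage repair or cell cycle control, was exposed to compounds; growth inhibition was measured relative to vehicle-treated controls.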

[3] = NCI Yeast Anticancer Drug Screen. Data for the sgs1 mgt1 strain (AID 161);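 also: 0% = growth of cultures given vehicle only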; conditions: S. cerevisiae sgs1 mgt1 strain, at 50.0 µM, stronger effect = higher value
Outline: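 Growth of a repair-deficient yeast mutant was monitored after compound treatment and expressed as inhibition relative to vehicle-treated cultures.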

[4] = NCI Yeast Anticancer Drug Screen. Data for the cln2 rad14 strain (AID 165);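 also: 0% = growth equal to vehicle treated cultures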; conditions: S. cerevisiae cln2 rad14 strain, at 50.0 µM, stronger effect = higher value
Outline: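 Yeast carrying cln2 and rad14 alterations (cell cycle control and DNA damage repair) were exposed to compounds. Growth inhibition was measured against vehicle-treated controls.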

[5] = NCI Yeast Anticancer Drug Screen. Data for the bub3 strain (AID 167); conditions: S. cerevisiae bub3 mutant strain, at 50.0 µM, stronger effect = higher value
Outline: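 Part of a panel of yeast mutants defective in DNA damage repair or cell cycle regulation. Each strain is grown with compound, and inhibition is calculated relative to solvent-treated cultures.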

[6] = NCI Yeast Anticancer Drug Screen. Data for the mlh1 rad18 strain (AID 175); conditions: S. cerevisiae mlh1 rad18 strain growth inhibition; at 50.0 µM; stronger effect = higher value
Outline: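 Growth inhibition of the yeast strain was measured after compound exposure and expressed relative to vehicle-treated controls. The strain carries defined defects in DNA damage repair.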

Measured: growth inhibition

CCOC(=O)c1cn(C)c2c1C(O)=C(C(=O)OC)CC(=O)N2
inactive: [1] 4.5% | [2] 1.1% | [3] -14.2% | [4] 7.2% | [5] -12.6% | [6] -26.8%

O=C(Nc1cc(Br)c2cccc3c2c1CC3)c1ccccc1
inactive: [1] 6.35% | [2] 10.9% | [3] 1.45% | [4] -5.25% | [5] 14.3% | [6] -0.95%

CC(c1ccccc1)n1cnc2c(Cl)ncnc21 (stereo not drawn)
inactive: [1] 5% | [2] -16.7% | [3] 5.05% | [4] -0.5% | [5] 6.3% | [6] -17.2%
